A number with no mark means an inactive call. Activity calls are given as the source filed them. Unless noted, the call rests on the fitted dose curve; in most records, active means well fitted curve in the direction sought with a large enough effect in the repeat runs; inconclusive means weak or mixed curves; inactive means no such curve, though single readings can be large; an effect the other way counts as inactive or inconclusive.

Experiment [1] is described as follows: qHTS assay to identify small molecule antagonists of the glucocorticoid receptor (GR) signaling pathway - cell viability counter screen (AID 720693; further: nearly all actives have a fitted effect of over 55% in size). (In general: qHTS replaces the single test concentration by a dilution series.)
Experiment [2] is described as follows: qHTS assay for identifying genotoxic compounds that show differential cytotoxicity against isogenic chicken DT40 cell lines with known DNA damage response pathways - wild type cell line (AID 743012). Further: nearly all actives have a fitted effect of over 60% in size. Further: potency means the concentration at half of the fitted maximal effect. Summed up:
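Cytotoxicity in repair-proficient parental chicken DT40 cells serves as the comparator for Rad54/Ku70- and Rev3-deficient lines. Cells were exposed to compounds for 40 h at 37 C/5% CO2, and ATP-based luminescence (CellTiter-Glo) measured viability.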

A short description of experiment [3]: qHTS assay for identifying genotoxic compounds that show differential cytotoxicity against isogenic chicken DT40 cell lines with known DNA damage response pathways - Rev3 mutant cell line (AID 743014). Further: nearly all actives have a fitted effect of over 55% in size. Further: potency means the concentration at half of the fitted maximal effect.
The nature of experiment [4]: qHTS assay for identifying genotoxic compounds that show differential cytotoxicity against isogenic chicken DT40 cell lines with known DNA damage response pathways - Rad54/Ku70 mutant cell line (AID 743015). Further: nearly all actives have a fitted effect of over 60% in size. Further: potency means the concentration at half of the fitted maximal effect.
Experiment [5] in a line: qHTS assay to identify small molecule antagonists of the androgen receptor (AR) signaling pathway - cell viability counter screen (AID 743033; further: nearly all actives have a fitted effect of over 45% in size).
Experiment [6] deals with thyroid hormone receptor (rat, GH3 cells). Put plainly: qHTS assay to identify small molecule agonists of the thyroid receptor (TR) signaling pathway (AID 743066; calls by dose curve).
Experiment [7] concerns the target Estrogen receptor (Homo sapiens) (UniProt P03372). Kind of experiment: qHTS assay to identify small molecule antagonists of the estrogen receptor alpha (ER-alpha) signaling pathway (AID 743069; active means well fitted curve in the direction sought with a large enough effect in the signal ratio in the repeat runs, not every such curve was filed as active; inconclusive means weak or mixed curves, or effect the other way; inactive means no such curve, though single readings can be large or run the other way; the % refers to the signal ratio; further: potency means the concentration at half of the fitted maximal effect). In short, it runs like this:
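In this cell-based reporter format, GripTite HEK293 cells harbouring ER-alpha-UAS-bla were grown overnight with 2% charcoal-stripped FBS, dosed with DMSO-dissolved compounds, then challenged with 17beta-estradiol. After 18 hr at 37C, beta-lactamase activity was detected by FRET fluorescence.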

Experiment [8] in a line: qHTS assay to identify small molecule antagonists of the estrogen receptor alpha (ER-alpha) signaling pathway - cell viability counter screen (AID 743074; calls by dose curve; further: nearly all actives have a fitted effect of over 45% in size).
The target of experiment [9] is Estrogen receptor (Homo sapiens) (UniProt P03372). Kind of experiment: qHTS assay to identify small molecule agonists of the estrogen receptor alpha (ER-alpha) signaling pathway (AID 743075; calls by dose curve).
Sequence of Estrogen receptor (Homo sapiens) (P03372 whole entry, looked up): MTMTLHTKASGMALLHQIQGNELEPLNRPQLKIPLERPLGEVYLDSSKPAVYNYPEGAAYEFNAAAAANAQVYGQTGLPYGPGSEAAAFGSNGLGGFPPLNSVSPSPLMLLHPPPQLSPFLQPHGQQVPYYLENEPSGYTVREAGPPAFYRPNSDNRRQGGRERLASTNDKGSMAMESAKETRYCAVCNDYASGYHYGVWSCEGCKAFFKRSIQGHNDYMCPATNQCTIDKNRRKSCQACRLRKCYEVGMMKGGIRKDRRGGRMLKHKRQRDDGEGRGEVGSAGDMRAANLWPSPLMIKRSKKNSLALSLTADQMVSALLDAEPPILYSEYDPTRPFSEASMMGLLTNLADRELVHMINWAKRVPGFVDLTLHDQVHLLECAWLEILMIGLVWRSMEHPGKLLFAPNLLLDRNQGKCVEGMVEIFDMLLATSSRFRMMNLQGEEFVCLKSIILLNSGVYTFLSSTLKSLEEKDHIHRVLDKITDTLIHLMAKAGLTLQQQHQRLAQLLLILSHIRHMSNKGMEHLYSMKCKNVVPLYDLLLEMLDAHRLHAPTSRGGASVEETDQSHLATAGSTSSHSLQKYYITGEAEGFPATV
Experiment [10] has the same target. Put plainly: qHTS assay to identify small molecule agonists of the estrogen receptor alpha (ER-alpha) signaling pathway using the BG1 cell line (AID 743079). Further: nearly all actives have a fitted effect of over 20% in size.
The nature of experiment [11]: qHTS assay to identify small molecule antagonists of the estrogen receptor alpha (ER-alpha) signaling pathway using the BG1 cell line (AID 743080; calls by dose curve;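 further: BG1 cells stimulated with 17beta-estradiol alongside compound; series mostly up to about 70 µM; nearly all actives have a fitted effect of over 25% in size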). Summed up:
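Luminescence from a 4×ERE-luciferase reporter in BG1-Luc-4E2 cells served as read-out. Cells, pre-cultured 5 days in stripped-serum phenol-red-free medium, were exposed to compound with 17beta-estradiol co-stimulation for 21.5 h at 37 C.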

Experiment [12] is described as follows: qHTS assay to identify small molecule antagonists of the estrogen receptor alpha (ER-alpha) signaling pathway using the BG1 cell line - cell viability counter screen (AID 743081).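 Further: compound given together with 17beta-estradiol as the ER stimulus; series mostly up to about 70 µM; nearly all actives have a fitted effect of over 45% in size.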
The target of experiment [13] is Aromatase (Homo sapiens) (UniProt P11511). Put plainly: qHTS assay to identify aromatase inhibitors (AID 743083). Further: nearly all actives have a fitted effect of over 55% in size. Further: potency means the concentration at half of the fitted maximal effect.
Sequence of Aromatase (Homo sapiens) (P11511 whole entry, looked up): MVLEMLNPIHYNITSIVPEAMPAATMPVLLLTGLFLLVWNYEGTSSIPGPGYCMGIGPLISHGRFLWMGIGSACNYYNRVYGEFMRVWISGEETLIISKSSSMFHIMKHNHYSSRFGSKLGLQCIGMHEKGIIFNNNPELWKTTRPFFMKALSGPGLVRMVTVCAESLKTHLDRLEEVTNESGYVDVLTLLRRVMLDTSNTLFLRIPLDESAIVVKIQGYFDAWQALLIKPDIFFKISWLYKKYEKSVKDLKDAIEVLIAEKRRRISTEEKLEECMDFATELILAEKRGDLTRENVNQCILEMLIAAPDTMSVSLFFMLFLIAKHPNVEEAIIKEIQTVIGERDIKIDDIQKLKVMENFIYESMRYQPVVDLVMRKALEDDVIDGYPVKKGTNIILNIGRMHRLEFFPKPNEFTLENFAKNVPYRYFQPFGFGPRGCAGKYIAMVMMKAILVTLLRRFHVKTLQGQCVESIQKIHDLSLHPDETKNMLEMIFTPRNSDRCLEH
Experiment [14] concerns the target Androgen receptor (Homo sapiens) (UniProt P10275). Kind of experiment: qHTS assay to identify small molecule antagonists of the androgen receptor (AR) signaling pathway (AID 743035; active means well fitted inhibition curve with a large enough effect in the signal ratio in the repeat runs, not every such curve was filed as active; inconclusive means weak or mixed curves, or effect the other way; inactive means no such curve, though single readings can be large or run the other way; the % refers to the signal ratio; further: potency means the concentration at half of the fitted maximal effect). In short, it runs like this: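 Steps: seed AR-UAS-bla GripTite HEK293 cells, incubate 4 h at 37C; pin in test compound, then add agonist R1881; incubate 16 h at 37C; add LiveBLAzer B/G FRET substrate, 2 h at room temperature; read fluorescence.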

Experiment [15] shares this target. Kind of experiment: qHTS assay to identify small molecule agonists of the androgen receptor (AR) signaling pathway using the MDA cell line (AID 743040; further: nearly all actives have a fitted effect of over 20% in size). In short, it runs like this:
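Testing was done with the MDA-kb2 AR-luc line, a human breast carcinoma stably transfected with MMTV-luciferase containing AR and GR response elements. Cells were exposed 16 h at 37C before ONE-Glo luminescence detection.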

Experiment [16] in a line: qHTS assay to identify small molecule antagonists of the androgen receptor (AR) signaling pathway using the MDA cell line - cell viability counter screen (AID 743041; further: nearly all actives have a fitted effect of over 45% in size). Summed up: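 Compound exposure lasted 16 h at 37C in MDA-kb2 AR-luc cells stimulated with R1881. Protease-based CellTiter-Fluor reagent was applied for the final 30 min and fluorescence measured.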
A short description of experiment [17]: qHTS assay to identify small molecule antagonists of the thyroid receptor (TR) signaling pathway - cell viability counter screen (AID 743064). Further: nearly all actives have a fitted effect of over 50% in size. Further: potency means the concentration at half of the fitted maximal effect. Summed up:
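Counter screen for cytotoxicity: compound plus T3 (1 nM final) on GH3.TRE-Luc cells, 23.5 h at 37 °C, then fluorescence viability readout with CellTiter-Fluor.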

Experiment [18] is described as follows: qHTS assay to identify small molecule antagonists of the thyroid receptor (TR) signaling pathway (AID 743065). Further: nearly all actives have a fitted effect of over 55% in size. Further: potency means the concentration at half of the fitted maximal effect. Summed up:
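GH3.TRE-Luc rat pituitary cells (two TREs driving luciferase) were dosed with compound, then stimulated with 1 nM T3 (final) for 23.5 h at 37 C. ONE-Glo luminescence was the read-out, with CellTiter-Fluor fluorescence as the cytotoxicity counter-screen.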

The target of experiment [19] is Androgen receptor (Homo sapiens) (UniProt P10275). Put plainly: qHTS assay to identify small molecule agonists of the androgen receptor (AR) signaling pathway (AID 743036; active means well fitted activation curve with a large enough effect in the signal ratio in the repeat runs, with a control signal flat, not every such curve was filed as active; inconclusive means weak or mixed curves, or effect the other way; inactive means no such curve, though single readings can be large or run the other way; the % refers to the signal ratio). Summed up:
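In this Tox21 qHTS, 2,000 HEK293 AR-bla cells per well were incubated with compounds for 16 h at 37C and 5% CO2. Fluorescence intensity was recorded 2 h after adding LiveBLAzer B/G FRET substrate at room temperature.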

The target is the same in experiment [20]. Kind of experiment: qHTS assay to identify small molecule antagonists of the androgen receptor (AR) signaling pathway using the MDA cell line (AID 743042; further: nearly all actives have a fitted effect of over 55% in size). In short, it runs like this:
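MDA-kb2 breast carcinoma cells carrying MMTV-luciferase (AR/GR responsive) were co-treated with compounds and the agonist R1881 for 16 h at 37C. Inhibition read as ONE-Glo luminescence; CellTiter-Fluor fluorescence measured in parallel for cytotoxicity.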

Sequence of Androgen receptor (Homo sapiens) (P10275 whole entry, looked up): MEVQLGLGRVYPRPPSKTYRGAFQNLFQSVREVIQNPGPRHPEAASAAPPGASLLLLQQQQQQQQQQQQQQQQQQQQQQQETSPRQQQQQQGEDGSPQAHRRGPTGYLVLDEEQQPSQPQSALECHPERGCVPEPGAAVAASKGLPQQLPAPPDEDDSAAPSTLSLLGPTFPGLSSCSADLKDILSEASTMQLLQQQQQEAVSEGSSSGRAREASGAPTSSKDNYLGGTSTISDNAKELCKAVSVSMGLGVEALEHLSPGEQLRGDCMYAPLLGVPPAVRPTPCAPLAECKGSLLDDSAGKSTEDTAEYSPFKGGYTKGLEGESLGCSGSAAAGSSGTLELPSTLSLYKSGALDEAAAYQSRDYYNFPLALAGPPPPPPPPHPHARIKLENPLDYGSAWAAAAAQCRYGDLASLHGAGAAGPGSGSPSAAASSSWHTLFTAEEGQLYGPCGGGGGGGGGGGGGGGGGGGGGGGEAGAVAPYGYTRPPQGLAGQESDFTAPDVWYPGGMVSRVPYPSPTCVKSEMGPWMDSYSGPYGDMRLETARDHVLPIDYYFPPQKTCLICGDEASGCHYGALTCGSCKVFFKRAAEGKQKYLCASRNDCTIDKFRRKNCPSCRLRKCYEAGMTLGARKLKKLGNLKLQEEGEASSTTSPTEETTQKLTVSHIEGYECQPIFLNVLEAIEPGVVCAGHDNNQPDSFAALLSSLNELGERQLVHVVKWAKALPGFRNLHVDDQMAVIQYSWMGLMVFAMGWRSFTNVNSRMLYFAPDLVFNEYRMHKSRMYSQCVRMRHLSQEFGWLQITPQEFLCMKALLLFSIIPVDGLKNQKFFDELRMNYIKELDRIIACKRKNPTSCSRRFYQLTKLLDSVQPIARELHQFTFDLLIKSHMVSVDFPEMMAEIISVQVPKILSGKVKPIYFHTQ

For `CCCCC(CC)COC(=O)COc1ccc(Cl)cc1Cl` (stereo unspecified), the Potency result in [1], in [2], in experiment [3], in experiment [4], in experiment [5] and in experiment [6] was “inactive” in each case. For the same molecule, the Potency result in [7], in [8], in [9], in experiment [10], in [11] and in [12] was “inactive” each time. In experiment [13], the Potency result was “inactive”.
For the molecule `COc1ccc(S(=O)(=O)N2C(=O)[C@@](c3ccccc3OC)(N3C[C@H](O)C[C@H]3C(=O)N(C)C)c3cc(Cl)ccc32)c(OC)c1`, the Potency result in experiment [1], in experiment [15], in [16], in experiment [8] and in experiment [9] was “inactive” each time. Further, the Potency was 48.6 µM (active) in experiment [2]; 61.1 µM (active) in experiment [3]; 48.6 µM (active) in [4]; 17.4 µM (active) in [14]; 43.6 µM [inconclusive] (active) in experiment [7]; 61.1 µM (active) in [13].
On to `C=C(C)C(=O)OCC`, for which the Potency result in experiment [1], in [2], in experiment [3], in [4], in [16] and in [17] was “inactive” each time. Further, the Potency entry in [18], in [6], in experiment [8], in [9], in [10] and in [11] was “inactive” throughout. Further, the Potency entry in [12] and in [13] was “inactive” throughout.
In the case of `CC(C)(COC(=O)c1ccccc1)COC(=O)c1ccccc1`, the Potency result in [1], in [5], in [18], in experiment [6], in [8] and in experiment [12] was “inactive” each time. The Potency result in experiment [13] was “inactive”. Also, the Potency in experiment [2] was 54.5 µM (active); in [3], 30.6 µM (active); in experiment [4], 48.6 µM (active).
In the case of `NCc1ccccc1Sc1ccccc1CO`, the Potency entry in experiment [1], in experiment [14], in [19], in experiment [15], in experiment [20] and in experiment [6] was “inactive” in each case. Also, the Potency result in experiment [7], in experiment [8], in [9], in experiment [10], in experiment [11] and in experiment [12] was “inactive” in each case. The Potency result in experiment [13] was “inactive”. In addition, the results for the Potency in experiment [2], in [3] and in experiment [4] were 21.1 µM (active), 5.96 µM (active) and 29.8 µM (active), respectively.
Consider `CN1CCC(N(Cc2cccs2)c2ccccc2)CC1`, for which the Potency result in experiment [1], in experiment [16], in experiment [6], in experiment [8], in experiment [9] and in experiment [10] was “inactive” in each case. In addition, the Potency result in experiment [11], in experiment [12] and in [13] was “inactive” throughout. Also, the Potency in experiment [2] is 9.44 µM (active); in [3], 11.9 µM (active); in experiment [4] it was 10.6 µM (active); in experiment [17], 11.9 µM (active); in experiment [18], 23.7 µM (active).
On to `CN1CCN(C(c2ccccc2)c2ccccc2)CC1`, for which the Potency result in [1], in [2], in experiment [3], in [4], in [14] and in [19] was “inactive” throughout. Further, the Potency entry in experiment [15], in experiment [20], in experiment [18], in experiment [6], in [7] and in [8] was “inactive” throughout. Besides, the Potency entry in [9], in experiment [10], in experiment [11], in experiment [12] and in experiment [13] was “inactive” each time.
Turning to `CCCCC(CC)CN1C(=O)C2C3C=CC(C3)C2C1=O` (stereo unspecified), the Potency result in experiment [1], in experiment [16], in experiment [6], in experiment [8], in [9] and in experiment [10] was “inactive” in each case. Moreover, the Potency result in experiment [11] and in [12] was “inactive” throughout. Besides, the Potency is 38.6 µM (active) in experiment [2]; 27.3 µM (active) in experiment [3]; 43.3 µM (active) in [4]; 54.5 µM (active) in [17]; 48.6 µM (active) in experiment [18].
For the molecule `CC(C)OC(=O)C(C)N(C(=O)c1ccccc1)c1ccc(F)c(Cl)c1` (stereo unspecified), the Potency entry in experiment [1], in experiment [5], in [6], in [8], in experiment [12] and in [13] was “inactive” each time. Also, the Potency in [2] is 6.11 µM (active); in experiment [3], 6.86 µM (active); in [4], 13.7 µM (active).
In the case of `COc1ccc(-c2nc3ccc(C4=NNC(=O)CC4C)cc3[nH]2)cc1` (stereo unspecified), the Potency entry in experiment [1], in experiment [15], in experiment [16], in experiment [20], in [6] and in experiment [8] was “inactive” in each case. Further, the Potency entry in [12] and in experiment [13] was “inactive” throughout. The Potency in experiment [2] is 11.9 µM (active); in experiment [3], 11.9 µM (active); in [4] it was 18.8 µM (active); in experiment [14], 19 µM (active); in experiment [18], 23.7 µM (active).
As for `Nc1ccccc1S(=O)(=O)c1ccccc1`, the Potency entry in experiment [1], in experiment [2], in experiment [3], in experiment [4], in experiment [5] and in experiment [17] was “inactive” throughout. The Potency entry in experiment [18], in experiment [6], in experiment [8] and in experiment [12] was “inactive” each time.
`CCCCC`: the Potency result in [1], in [2], in experiment [3], in [4], in experiment [5] and in experiment [17] was “inactive” throughout. Besides, the Potency entry in experiment [18], in experiment [6], in [8] and in experiment [12] was “inactive” in each case.
Regarding `CCCCC/C=C\C/C=C\CCCCCCCC(=O)NC(C)c1ccccc1` (stereo unspecified), the Potency entry in [1], in experiment [2], in experiment [3], in experiment [4], in [5] and in [17] was “inactive” throughout. Besides, the Potency entry in experiment [18], in experiment [6], in experiment [8], in experiment [9], in experiment [10] and in experiment [11] was “inactive” in each case. Moreover, in experiment [12], the Potency result is “inactive”.
Turning to `OC[C@H]1O[C@@H](OCCc2ccc(O)cc2)[C@H](O)[C@@H](O)[C@@H]1O`, the Potency result in [1], in experiment [2], in [3], in [4], in [5] and in [16] was “inactive” each time. In addition, the Potency entry in experiment [6], in [9], in experiment [10], in [11], in experiment [12] and in experiment [13] was “inactive” in each case.
Consider `O=CC1CC=CCC1` (stereo unspecified), for which the Potency result in experiment [1], in [2], in [3], in experiment [4], in experiment [14] and in [19] was “inactive” throughout. The Potency entry in experiment [15], in experiment [16], in [20], in experiment [18], in experiment [6] and in [7] was “inactive” throughout. In addition, the Potency entry in experiment [8], in [9], in [10], in experiment [11], in [12] and in experiment [13] was “inactive” in each case.
Regarding `CCCn1cnc2c1c(=O)n(CCCCC(C)=O)c(=O)n2C`, the Potency entry in experiment [1], in experiment [2], in experiment [3], in experiment [4], in experiment [14] and in [19] was “inactive” each time. Moreover, the Potency result in [15], in experiment [20], in experiment [17], in [18], in [6] and in [7] was “inactive” throughout. Further, the Potency result in experiment [8], in experiment [9], in experiment [10], in experiment [11], in [12] and in experiment [13] was “inactive” each time.

The record behind these values is PubChem BioAssay (Tox21).
